Molecules are shown by their SMILES. Results filed as inconclusive are left out. A call without a number means that no potency is given here. Activity calls are given as the source filed them. Calls come from the whole dose curve; as a rule, active = well fitted curve in the direction sought with a large enough effect; inconclusive = small, poorly fitted or top-dose-only effect, or another doubt; inactive = no such curve, though single readings can be large; an effect the other way counts as inactive or inconclusive.

Test [1] can be described thus: qHTS for Inhibitors of Ubiquitin-specific Protease USP2a Using CHOP2 as the Reporter: K633 Counterscreen (AID 652168). Note: series mostly up to about 57 µM. In outline:
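Detection-system control: fluorescence of K48-linked DiUb-4IQF substrate (100 nM as added) tracked over time, Ex 525/Em 598, with pinned compounds and no enzyme, in pH 8 Tris buffer containing beta-mercaptoethanol and 0.05% Chaps.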
On the technique in general: qHTS replaces the single test concentration by a dilution series.

Test [2] can be described thus: qHTS for Inhibitors of Ubiquitin-specific Protease USP2a Using CHOP2 as the Reporter: Cytotox Assay (AID 652170). Note: nearly all actives have a fitted effect of over 70% in size. Note: potency is the fitted concentration of half-maximal effect. The gist of the method: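 Cytotoxicity read as ATP luminescence (CellTiter-Glo) after 72 hr compound treatment at 37 deg C. Cells: HCT116, 600/well in DMEM plus 10% FBS. Normalization between DMSO-treated cells and cell-free wells.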
Test [3] concerns the target Ubiquitin carboxyl-terminal hydrolase 2 (Homo sapiens) (UniProt O75604). Kind of test: qHTS for Inhibitors of Ubiquitin-specific Protease USP2a Using CHOP2 as the Reporter: K484 Substrate (AID 652173).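 Note: cleavage of internally quenched K48 di-ubiquitin substrate measured as rising fluorescence over time; nearly all actives have a fitted effect of over 70% in size.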 Note: potency is the fitted concentration of half-maximal effect. In outline: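 Kinetic fluorescence (Ex 525/Em 598) tracked cleavage of an internally quenched K48 di-ubiquitin substrate, added as a 100 nM solution. The enzyme was added as a 5 nM USP2 solution before compound pinning, with no-enzyme controls. Buffer: Tris pH 8, beta-mercaptoethanol, CHAPS.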

The target of test [4] is Calcium and integrin-binding protein 1 (Homo sapiens) (UniProt Q99828). Nature of the test: Primary qHTS for Identification of Calcium Integrin Binding Protein 1 (CIB1) Competitor (AID 1508620). Note: top concentration of the series differs between compounds. The gist of the method: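 Fluorescence polarization competition: GST-tagged CIB1 (1 uM final) preincubated with compound 15 min at room temperature, then FITC-labelled alphaIIb peptide (100 nM final) added. After 15 min at room temperature, polarization read at Ex 480/Em 540.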
Sequence of Calcium and integrin-binding protein 1 (Homo sapiens) (Q99828 whole entry, looked up): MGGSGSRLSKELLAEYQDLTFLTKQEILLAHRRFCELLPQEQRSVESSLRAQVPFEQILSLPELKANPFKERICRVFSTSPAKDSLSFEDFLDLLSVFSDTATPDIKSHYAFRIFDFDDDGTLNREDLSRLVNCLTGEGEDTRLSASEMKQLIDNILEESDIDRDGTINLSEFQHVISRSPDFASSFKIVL

Sequence of Ubiquitin carboxyl-terminal hydrolase 2 (Homo sapiens) (O75604 whole entry, looked up): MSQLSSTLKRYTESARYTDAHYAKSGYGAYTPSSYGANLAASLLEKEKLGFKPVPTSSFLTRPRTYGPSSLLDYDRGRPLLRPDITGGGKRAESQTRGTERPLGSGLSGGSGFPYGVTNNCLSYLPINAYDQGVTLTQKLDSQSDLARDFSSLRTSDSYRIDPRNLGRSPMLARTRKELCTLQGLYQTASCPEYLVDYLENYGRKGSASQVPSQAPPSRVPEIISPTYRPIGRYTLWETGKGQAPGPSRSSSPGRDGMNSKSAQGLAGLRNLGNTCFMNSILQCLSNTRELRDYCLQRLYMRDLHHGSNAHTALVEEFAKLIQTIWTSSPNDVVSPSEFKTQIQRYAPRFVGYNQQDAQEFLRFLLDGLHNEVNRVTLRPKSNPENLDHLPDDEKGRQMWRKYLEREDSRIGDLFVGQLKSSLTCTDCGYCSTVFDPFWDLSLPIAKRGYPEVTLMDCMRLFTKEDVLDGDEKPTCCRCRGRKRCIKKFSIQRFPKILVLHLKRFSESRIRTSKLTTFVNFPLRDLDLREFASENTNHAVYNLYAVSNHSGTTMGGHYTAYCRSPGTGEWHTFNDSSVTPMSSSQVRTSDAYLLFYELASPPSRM

`CCOC(=O)c1csc(NC(=O)c2ccncc2NS(=O)(=O)c2ccc(C)cc2)n1`: the molecule was classed as inactive in test [1]. Also, the Potency result in test [2] and in test [4] was “inactive” throughout. In addition, the Potency in test [3] is 21.7 µM (active).

Turning to `COC(=O)c1ccc(NC(=O)c2cc(-c3ccc(C)c(C)c3)nc3ccccc23)cc1`, in test [1], the result was inactive. In addition, the Potency result in test [2] and in test [4] was “inactive” in each case. Moreover, the Potency in test [3] is 19.3 µM (active).

For the molecule `O=C(Cc1nc2ccc(Cl)cc2[nH]1)Nc1ccc(S(=O)(=O)Nc2nccs2)cc1`, in test [1], the result was inactive. Besides, the Potency entry in test [2] and in test [4] was “inactive” each time. Also, in test [3], the Potency is 30.6 µM (active).

With `Cc1ccc(S(=O)(=O)Nc2cnccc2C(=O)Nc2ccc(-c3nc4ccccc4[nH]3)cc2)cc1`, the call in test [1] was inactive. Besides, the Potency entry in test [2] and in test [4] was “inactive” throughout. Moreover, in test [3], the Potency was 2.17 µM (active).

Regarding `CCCCCN1CCC(C(=O)Nc2ccc([S+](=O)([O-])Nc3nccs3)cc2)CC1`, the result in test [1] was inactive. Further, the Potency result in test [2], in test [3] and in test [4] was “inactive” each time.

On to `O=c1[nH]c(CN2CCOCC2)nc2sc3c(c12)CCC3`, for which the outcome in test [1] was inactive. Besides, the Potency result in test [2], in test [3] and in test [4] was “inactive” each time.

In the case of `O=C(Nc1nc(-c2ccccc2)cs1)c1ccccc1S(=O)(=O)Nc1nccs1`, in test [1], the call was inactive. Also, the Potency entry in test [2] and in test [4] was “inactive” throughout. Besides, the Potency in test [3] is 12.2 µM (active).

Consider `O=c1[nH]c(CCl)nc2sc3c(c12)CCCC3`, for which, in test [1], the molecule was classed as inactive. Moreover, in test [2], the Potency is 10.5 µM (active). Also, the Potency entry in test [4] was “inactive”.

Regarding `CCCC1CCC(C(=O)Nc2ccc(S(=O)(=O)Nc3nccs3)cc2)CC1` (stereo unspecified), in test [1], the result was inactive. In addition, the Potency result in test [2] and in test [4] was “inactive” in each case. Further, in test [3], the Potency was 10.9 µM (active).

In the case of `Cc1ccc(S(=O)(=O)Nc2cnccc2C(=O)NCc2ccccc2)cc1`, the outcome in test [1] was inactive. In addition, the Potency result in test [2] and in test [4] was “inactive” each time.

Regarding `Cc1noc(C)c1S(=O)(=O)Nc1cnccc1C(=O)Nc1nc(-c2ccccc2)cs1`, in test [1], the molecule was called inactive. Further, the Potency result in test [2] and in test [4] was “inactive” each time.

As to `O=S(=O)(Nc1ccc(S(=O)(=O)Nc2nccs2)cc1)c1ccc2ccccc2c1`, in test [1], the outcome was inactive. For the same molecule, the Potency entry in test [2] and in test [4] was “inactive” throughout.

As for `CC1CCC(C(=O)Nc2ccc([S+](=O)([O-])Nc3nccs3)cc2)CC1` (stereo unspecified), in test [1], the molecule was classed as inactive. Also, the Potency result in test [2] and in test [4] was “inactive” each time.

In the case of `Cc1ccc(S(=O)(=O)Nc2cnccc2C(=O)Nc2ccncc2)cc1`, the result in test [1] was inactive. The Potency result in test [2], in test [3] and in test [4] was “inactive” each time.

Turning to `Cc1ccc(S(=O)(=O)Nc2ccccc2C(=O)Nc2ncc(-c3ccccc3)s2)cc1`, the Potency in test [2] was 18.7 µM (active); in test [3] it was 1.93 µM (active). Further, the Potency result in test [4] was “inactive”.

Turning to `O=C(Nc1ccc([S+](=O)([O-])Nc2nccs2)cc1)c1ccccn1`, the molecule was classed as inactive in test [1]. The Potency result in test [2], in test [3] and in test [4] was “inactive” each time.

In the case of `Clc1nc(CN2CCOCC2)nc2sc3c(c12)CCC3`, in test [1], the call was inactive. Besides, the Potency entry in test [3] and in test [4] was “inactive” throughout.

As to `O=C(Nc1nc(-c2ccccc2)cs1)c1ccccc1-n1cnnn1`, the Potency result in test [2] and in test [4] was “inactive” in each case.

On to `Cc1ccc(S(=O)(=O)NCC(=O)Nc2nc(-c3ccccc3)cs2)cc1`, for which, in test [1], the call was inactive. Further, the Potency result in test [2] and in test [4] was “inactive” each time. Besides, in test [3], the Potency was 19.3 µM (active).

For `O=C(Nc1ccc([S+](=O)([O-])Nc2nccs2)cc1)c1ncn[nH]1`, in test [1], the molecule was classed as inactive. Moreover, the Potency result in test [3] and in test [4] was “inactive” in each case.

Regarding `O=C(Cc1ccccc1)Nc1ccc(S(=O)(=O)Nc2nccs2)cc1`, in test [1], the molecule was classed as inactive. Further, the Potency entry in test [3] and in test [4] was “inactive” throughout.

Turning to `COc1ccccc1C(=O)Nc1nc(-c2ccccc2)cs1`, the Potency entry in test [2] and in test [4] was “inactive” throughout. The Potency in test [3] was 10.9 µM (active).

In the case of `COc1ccc(OC)c(C(=O)Nc2nc(-c3ccccc3)cs2)c1`, the Potency result in test [2] and in test [4] was “inactive” in each case.

In the case of `COc1ccc(-c2csc(NC(=O)c3ccccc3NS(=O)(=O)c3ccc(C)cc3)n2)cc1`, the outcome in test [1] was inactive. The values for the Potency in test [2] and in test [3] were 18.7 µM (active) and 2.73 µM (active), respectively. Further, in test [4], the Potency result was “inactive”.

With `Cc1ccc(-c2cc(C(=O)Nc3ccc(-c4noc(=O)[nH]4)cc3)c3ccccc3n2)cc1C`, the outcome in test [1] was inactive. The Potency in test [3] is 4.32 µM (active). Also, the Potency result in test [4] is “inactive”.

For `Cc1ccc(S(=O)(=O)n2cc(C(=O)Nc3ccc(-c4ccccc4)cc3)c3ccccc32)cc1`, the call in test [1] was inactive. In addition, the Potency entry in test [2] and in test [4] was “inactive” in each case. For the same molecule, the Potency in test [3] is 21.7 µM (active).

On to `Cc1cccc2c(C(=O)O)cc(Cl)nc12`, for which the molecule was classed as inactive in test [1]. In addition, the Potency result in test [3] and in test [4] was “inactive” in each case.

Regarding `Cc1cccc(NC(=O)c2cc(-c3ccc(C)c(C)c3)nc3ccccc23)c1`, the molecule was called inactive in test [1]. The Potency entry in test [2], in test [3] and in test [4] was “inactive” each time.

The values are drawn from PubChem BioAssay (NCATS).
